What is called inhibition is the drop in the measured response relative to a control, in per cent.

This note sets out measurements from ChEMBL document CHEMBL1961873, “Compounds: GSK PKIS; Assays: Nanosyn kinase panel” (2012).

The target in test [1] is T1, Tyrosine-protein kinase ITK/TSK (Homo sapiens) (UniProt Q08881).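 Note: values are mean percent inhibition of ITK from the GSK PKIS screen.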
T1 sequence (whole entry): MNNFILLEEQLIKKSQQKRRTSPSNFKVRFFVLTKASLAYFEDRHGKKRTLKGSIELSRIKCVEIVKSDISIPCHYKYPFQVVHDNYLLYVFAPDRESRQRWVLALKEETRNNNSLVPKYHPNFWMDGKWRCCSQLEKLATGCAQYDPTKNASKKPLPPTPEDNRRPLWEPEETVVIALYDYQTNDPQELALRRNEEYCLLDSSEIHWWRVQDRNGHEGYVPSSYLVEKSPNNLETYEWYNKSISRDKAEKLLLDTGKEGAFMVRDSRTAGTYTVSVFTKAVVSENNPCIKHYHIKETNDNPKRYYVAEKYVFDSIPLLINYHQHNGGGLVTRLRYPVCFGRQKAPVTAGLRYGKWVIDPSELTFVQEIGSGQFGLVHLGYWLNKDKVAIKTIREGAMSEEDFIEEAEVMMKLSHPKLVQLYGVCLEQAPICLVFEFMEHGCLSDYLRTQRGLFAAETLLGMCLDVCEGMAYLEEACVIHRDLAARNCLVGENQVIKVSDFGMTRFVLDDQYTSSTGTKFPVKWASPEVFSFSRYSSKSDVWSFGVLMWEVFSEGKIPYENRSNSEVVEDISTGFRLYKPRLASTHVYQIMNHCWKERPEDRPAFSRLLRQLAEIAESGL
To be noted: at 1 µM.

The target in test [2] is Tyrosine-protein kinase JAK1 (Homo sapiens) (UniProt P23458). To be noted: at 0.1 µM.
Test [3] has the same target. To be noted: at 1 µM.
Test [4] has as its target Tyrosine-protein kinase JAK2 (Homo sapiens) (UniProt O60674). To be noted: at 0.1 µM.
Test [5] has the same target. To be noted: at 1 µM.
For test [6], the target named is T2, Tyrosine-protein kinase JAK3 (Homo sapiens) (UniProt P52333).
T2 sequence (whole entry): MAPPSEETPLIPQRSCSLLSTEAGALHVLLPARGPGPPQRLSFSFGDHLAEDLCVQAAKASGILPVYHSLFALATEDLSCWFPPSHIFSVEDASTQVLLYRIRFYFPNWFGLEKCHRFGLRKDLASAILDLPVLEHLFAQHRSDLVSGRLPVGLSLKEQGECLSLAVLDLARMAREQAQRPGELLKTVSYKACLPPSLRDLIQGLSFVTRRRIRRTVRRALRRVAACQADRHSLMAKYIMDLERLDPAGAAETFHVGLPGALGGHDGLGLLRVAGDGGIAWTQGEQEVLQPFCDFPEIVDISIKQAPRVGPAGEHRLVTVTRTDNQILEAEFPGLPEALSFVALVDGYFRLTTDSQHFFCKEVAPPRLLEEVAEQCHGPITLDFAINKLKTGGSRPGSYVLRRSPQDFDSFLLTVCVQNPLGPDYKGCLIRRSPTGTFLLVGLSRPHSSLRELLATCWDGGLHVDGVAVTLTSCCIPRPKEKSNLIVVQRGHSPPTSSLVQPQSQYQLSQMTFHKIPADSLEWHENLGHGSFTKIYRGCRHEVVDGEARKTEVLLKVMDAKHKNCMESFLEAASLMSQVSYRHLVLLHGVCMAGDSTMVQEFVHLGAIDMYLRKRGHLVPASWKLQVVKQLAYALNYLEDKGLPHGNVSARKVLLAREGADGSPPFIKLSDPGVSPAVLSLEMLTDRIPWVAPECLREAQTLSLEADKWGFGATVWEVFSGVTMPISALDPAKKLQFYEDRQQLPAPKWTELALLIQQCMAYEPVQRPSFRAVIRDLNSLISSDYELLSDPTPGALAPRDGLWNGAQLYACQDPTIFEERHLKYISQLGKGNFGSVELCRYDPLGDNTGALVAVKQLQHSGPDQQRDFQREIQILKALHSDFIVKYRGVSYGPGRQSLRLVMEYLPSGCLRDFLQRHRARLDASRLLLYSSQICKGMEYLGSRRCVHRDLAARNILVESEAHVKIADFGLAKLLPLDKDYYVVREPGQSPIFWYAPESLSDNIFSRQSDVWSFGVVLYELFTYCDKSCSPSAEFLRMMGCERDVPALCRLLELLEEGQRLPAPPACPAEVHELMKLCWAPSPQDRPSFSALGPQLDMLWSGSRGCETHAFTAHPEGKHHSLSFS
Conditions: at 0.1 µM.

Test [7] concerns the target T2, Tyrosine-protein kinase JAK3 (Homo sapiens). To be noted: at 1 µM.
Test [8] deals with Vascular endothelial growth factor receptor 2 (Homo sapiens) (UniProt P35968). Conditions: at 0.1 µM.
The target is the same in test [9]. Conditions: at 1 µM.
Test [10] deals with Mast/stem cell growth factor receptor Kit (Homo sapiens) (UniProt P10721). Conditions: at 0.1 µM.

SMILES strings stand for the structures.

Mast/stem cell growth factor receptor Kit (Homo sapiens), sequence (P10721 whole entry): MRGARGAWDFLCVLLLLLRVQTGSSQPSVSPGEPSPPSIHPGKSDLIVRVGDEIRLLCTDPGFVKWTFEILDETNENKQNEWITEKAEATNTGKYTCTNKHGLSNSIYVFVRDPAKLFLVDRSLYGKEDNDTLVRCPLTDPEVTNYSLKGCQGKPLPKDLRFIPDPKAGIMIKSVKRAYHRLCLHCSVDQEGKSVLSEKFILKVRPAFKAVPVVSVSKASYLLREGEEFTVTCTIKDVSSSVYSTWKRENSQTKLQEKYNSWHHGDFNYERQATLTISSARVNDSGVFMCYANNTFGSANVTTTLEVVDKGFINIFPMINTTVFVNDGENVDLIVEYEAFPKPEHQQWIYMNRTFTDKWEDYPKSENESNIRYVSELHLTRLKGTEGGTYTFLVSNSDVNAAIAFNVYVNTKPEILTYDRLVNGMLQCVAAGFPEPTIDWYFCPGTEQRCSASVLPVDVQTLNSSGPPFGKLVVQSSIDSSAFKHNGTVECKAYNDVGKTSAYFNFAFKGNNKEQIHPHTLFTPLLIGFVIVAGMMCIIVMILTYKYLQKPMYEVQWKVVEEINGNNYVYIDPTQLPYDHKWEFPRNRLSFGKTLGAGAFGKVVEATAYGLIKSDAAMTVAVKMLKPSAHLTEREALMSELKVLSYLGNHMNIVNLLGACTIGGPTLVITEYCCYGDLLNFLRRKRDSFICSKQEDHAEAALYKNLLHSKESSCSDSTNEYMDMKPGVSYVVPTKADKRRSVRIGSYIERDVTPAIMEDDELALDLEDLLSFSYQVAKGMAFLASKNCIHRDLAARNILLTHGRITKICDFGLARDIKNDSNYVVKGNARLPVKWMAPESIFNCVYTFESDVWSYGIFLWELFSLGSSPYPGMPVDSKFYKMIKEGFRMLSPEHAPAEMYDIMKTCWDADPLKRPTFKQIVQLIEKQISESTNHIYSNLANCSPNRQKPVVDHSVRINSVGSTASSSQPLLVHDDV
Tyrosine-protein kinase JAK1 (Homo sapiens), sequence (P23458 whole entry): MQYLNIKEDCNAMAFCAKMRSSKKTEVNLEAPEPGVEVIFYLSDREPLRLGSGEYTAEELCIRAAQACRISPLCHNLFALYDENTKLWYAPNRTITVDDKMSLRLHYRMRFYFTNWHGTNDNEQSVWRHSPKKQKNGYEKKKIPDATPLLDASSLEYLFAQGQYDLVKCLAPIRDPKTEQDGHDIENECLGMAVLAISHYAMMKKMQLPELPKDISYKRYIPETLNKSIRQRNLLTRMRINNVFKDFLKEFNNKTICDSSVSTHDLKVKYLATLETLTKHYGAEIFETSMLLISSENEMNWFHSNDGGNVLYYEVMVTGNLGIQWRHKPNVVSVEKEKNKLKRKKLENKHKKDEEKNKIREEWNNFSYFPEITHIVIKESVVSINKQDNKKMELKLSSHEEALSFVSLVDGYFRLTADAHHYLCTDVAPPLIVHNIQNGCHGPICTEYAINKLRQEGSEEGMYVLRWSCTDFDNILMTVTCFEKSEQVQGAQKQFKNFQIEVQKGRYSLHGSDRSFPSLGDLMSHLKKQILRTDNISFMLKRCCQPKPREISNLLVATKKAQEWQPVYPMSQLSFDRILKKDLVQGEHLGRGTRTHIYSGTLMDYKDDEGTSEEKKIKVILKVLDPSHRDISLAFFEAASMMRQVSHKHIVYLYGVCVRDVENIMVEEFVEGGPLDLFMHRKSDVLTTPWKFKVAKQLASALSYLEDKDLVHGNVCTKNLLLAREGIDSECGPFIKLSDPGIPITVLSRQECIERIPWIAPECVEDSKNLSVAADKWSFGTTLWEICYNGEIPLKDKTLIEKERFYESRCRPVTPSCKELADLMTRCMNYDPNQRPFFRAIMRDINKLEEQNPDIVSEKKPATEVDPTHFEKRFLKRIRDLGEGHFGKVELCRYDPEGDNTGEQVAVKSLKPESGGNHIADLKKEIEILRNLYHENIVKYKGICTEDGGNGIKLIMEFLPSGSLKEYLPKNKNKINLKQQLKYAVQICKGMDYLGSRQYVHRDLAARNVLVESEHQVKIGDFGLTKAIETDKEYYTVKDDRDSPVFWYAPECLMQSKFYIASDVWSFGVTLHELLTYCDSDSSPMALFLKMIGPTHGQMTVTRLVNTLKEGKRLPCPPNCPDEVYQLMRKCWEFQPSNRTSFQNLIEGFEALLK
Tyrosine-protein kinase JAK2 (Homo sapiens), sequence (O60674 whole entry): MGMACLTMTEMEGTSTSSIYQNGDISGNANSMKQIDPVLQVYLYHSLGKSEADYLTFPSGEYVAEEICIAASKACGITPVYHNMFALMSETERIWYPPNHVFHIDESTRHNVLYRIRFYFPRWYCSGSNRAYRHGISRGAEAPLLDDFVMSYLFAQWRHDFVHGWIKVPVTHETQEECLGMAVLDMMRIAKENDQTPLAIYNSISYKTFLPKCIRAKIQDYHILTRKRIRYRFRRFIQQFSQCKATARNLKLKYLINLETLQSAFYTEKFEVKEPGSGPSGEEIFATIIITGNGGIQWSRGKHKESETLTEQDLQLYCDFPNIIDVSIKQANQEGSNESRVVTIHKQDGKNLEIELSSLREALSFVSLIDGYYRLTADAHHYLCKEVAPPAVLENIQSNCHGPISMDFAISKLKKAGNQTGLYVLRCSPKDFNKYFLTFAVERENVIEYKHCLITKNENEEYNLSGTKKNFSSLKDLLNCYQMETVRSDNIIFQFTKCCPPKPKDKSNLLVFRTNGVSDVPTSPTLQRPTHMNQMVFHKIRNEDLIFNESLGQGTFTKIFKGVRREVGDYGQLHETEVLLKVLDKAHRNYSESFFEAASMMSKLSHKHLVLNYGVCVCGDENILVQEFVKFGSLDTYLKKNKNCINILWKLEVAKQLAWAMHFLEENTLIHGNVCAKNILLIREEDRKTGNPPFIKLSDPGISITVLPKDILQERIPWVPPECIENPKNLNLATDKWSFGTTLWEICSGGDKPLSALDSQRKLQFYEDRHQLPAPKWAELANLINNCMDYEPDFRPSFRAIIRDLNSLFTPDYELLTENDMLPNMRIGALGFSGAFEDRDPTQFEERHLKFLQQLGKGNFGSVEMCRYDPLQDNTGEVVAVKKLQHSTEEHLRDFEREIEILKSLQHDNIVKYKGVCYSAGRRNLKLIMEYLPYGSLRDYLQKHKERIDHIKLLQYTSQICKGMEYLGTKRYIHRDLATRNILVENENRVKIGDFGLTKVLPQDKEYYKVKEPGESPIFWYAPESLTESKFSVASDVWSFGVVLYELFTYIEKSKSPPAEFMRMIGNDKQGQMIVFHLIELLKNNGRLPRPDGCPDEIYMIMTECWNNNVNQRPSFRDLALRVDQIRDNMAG
Vascular endothelial growth factor receptor 2 (Homo sapiens), sequence (P35968 whole entry): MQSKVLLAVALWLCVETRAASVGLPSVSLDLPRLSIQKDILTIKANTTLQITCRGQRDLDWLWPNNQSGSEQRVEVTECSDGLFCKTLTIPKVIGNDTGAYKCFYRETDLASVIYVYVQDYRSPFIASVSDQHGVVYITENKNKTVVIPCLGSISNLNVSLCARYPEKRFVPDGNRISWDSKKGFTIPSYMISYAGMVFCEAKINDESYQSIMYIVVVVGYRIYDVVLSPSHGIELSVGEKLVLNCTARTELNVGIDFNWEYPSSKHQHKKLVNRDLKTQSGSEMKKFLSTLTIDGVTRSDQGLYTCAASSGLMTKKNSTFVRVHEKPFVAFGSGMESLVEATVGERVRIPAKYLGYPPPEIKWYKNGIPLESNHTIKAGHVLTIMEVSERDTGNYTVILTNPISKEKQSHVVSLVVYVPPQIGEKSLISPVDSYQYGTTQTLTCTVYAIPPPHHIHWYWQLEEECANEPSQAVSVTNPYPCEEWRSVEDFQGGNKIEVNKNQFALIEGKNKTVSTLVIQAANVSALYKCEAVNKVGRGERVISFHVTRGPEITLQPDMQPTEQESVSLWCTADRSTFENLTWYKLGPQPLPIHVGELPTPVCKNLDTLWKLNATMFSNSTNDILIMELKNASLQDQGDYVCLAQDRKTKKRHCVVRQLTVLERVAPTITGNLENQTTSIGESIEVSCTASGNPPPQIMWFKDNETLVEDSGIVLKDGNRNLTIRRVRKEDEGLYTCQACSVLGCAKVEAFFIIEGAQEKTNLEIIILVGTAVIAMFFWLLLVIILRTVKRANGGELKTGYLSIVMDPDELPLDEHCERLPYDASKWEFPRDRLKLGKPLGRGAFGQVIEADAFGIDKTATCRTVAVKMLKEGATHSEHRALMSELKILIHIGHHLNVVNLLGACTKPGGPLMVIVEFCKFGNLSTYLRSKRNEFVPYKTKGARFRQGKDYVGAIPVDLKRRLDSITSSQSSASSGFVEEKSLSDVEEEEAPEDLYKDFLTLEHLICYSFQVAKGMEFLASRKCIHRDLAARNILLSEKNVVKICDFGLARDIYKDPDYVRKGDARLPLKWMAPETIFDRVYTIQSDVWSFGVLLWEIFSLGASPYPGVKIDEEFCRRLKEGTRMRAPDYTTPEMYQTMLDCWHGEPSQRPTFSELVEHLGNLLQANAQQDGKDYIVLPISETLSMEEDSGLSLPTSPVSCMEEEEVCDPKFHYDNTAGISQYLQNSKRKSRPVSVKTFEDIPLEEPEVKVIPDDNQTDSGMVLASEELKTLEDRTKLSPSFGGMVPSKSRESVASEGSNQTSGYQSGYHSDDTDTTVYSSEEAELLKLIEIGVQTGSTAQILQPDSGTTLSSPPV

In the case of `CN1CCN(CCCNc2nc3ccc(Oc4ccc(NC(=O)Nc5cc(C(F)(F)F)ccc5F)cc4)cc3[nH]2)CC1`, the inhibition in test [1] was -1.94%; in [2] it was 6.45%; in [3], 1.78%; in [4], 3.76%; in [5], 6.4%; in test [6] it was -2.58%. Besides, the inhibition in test [7] was found to be 0.29%; in [8], 38.6%; in [9] it was 71.9%; in test [10] it was 48.5%.
On to `O=C1Nc2ccccc2/C1=C/Nc1ccc(-n2cncn2)cc1`, for which the inhibition in [1] is 4.51%; in [2], 5.01%; in test [3], 29.9%; in test [4] it was 0.53%; in test [5], 0.69%; in test [6] it was -1.1%. The inhibition in test [7] was determined as 6.49%; in test [8], 7.9%; in test [9], 37.3%; in [10], 21.5%.
With `Fc1ccc(-c2nc3n(c2-c2ccncc2)CCS3)cc1`, the inhibition is -1.9% in test [1]; 2.03% in test [2]; 4.76% in test [3]; 0.84% in test [4]; 1.07% in test [5]; -4.98% in [6]. Also, the inhibition was -4.14% in test [7], 5.19% in [8], 8.03% in [9] and 5.12% in test [10].
For the compound `Cc1ccc(C(=O)NC2CCC2)cc1-c1ccc(C(=O)NCC2CC2)cc1`, the inhibition is 1.48% in test [1]; 0.07% in test [2]; 0.59% in test [3]; 0.91% in test [4]; 0.54% in [5]; -1.22% in test [6]. The inhibition in test [7] stood at 1.06%; in test [8], 3.33%; in [9] it was 3.21%; in [10], 2.49%.
Regarding `C[C@@H](Oc1cc(-n2cnc3ccc(OC4CCN(C)CC4)cc32)sc1C(N)=O)c1ccccc1Cl`, the inhibition in test [1] is -1.75%; in [2], 0.47%; in test [3], -0.07%; in test [4] it was 4.66%; in [5], 2.46%; in [6], -5.38%. Also, the inhibition is 13.5% in test [7], 9.62% in [8], 40.3% in test [9] and 5.05% in test [10].
For `O=C(Nc1ccc(Oc2ccc3[nH]c(NC(=O)c4ccccc4)nc3c2)cc1)Nc1cc(C(F)(F)F)ccc1F`, the inhibition in test [1] was 2.09%; in test [2], 1.88%; in test [3] it was 7.18%; in test [4], 1.51%; in test [5] it was 4.06%; in [6] it was -0.16%. The values for the inhibition in test [7] and in test [10] were 9.29% and 10.4%, respectively.
Turning to `CN(c1ccc(NC(=O)Nc2c(Cl)cccc2Cl)cc1)c1ccnc(Nc2cccc(CS(C)(=O)=O)c2)n1`, the inhibition in test [1] is 71.1%; in [2] it was 8.34%; in test [3], 19.7%; in test [4], 2.35%; in test [5], 20.7%; in test [6], 0.53%. Besides, the inhibition in test [7] amounted to 2.77%; in test [8] it was 24.6%; in [9], 56.3%; in test [10], 88.5%.
For the compound `Fc1ccc(-c2ncn(CCCN3CCOCC3)c2-c2ccncc2)cc1`, the inhibition is 1.2% in test [1]; 1.72% in test [2]; -1.2% in test [3]; -0.43% in test [4]; 0.65% in test [5]; 0.1% in [6]. Moreover, the inhibition in test [7] is 1.07%; in test [8], -0.88%; in test [9], 1%; in test [10], -3.23%.
For `O=C1NC(=O)C(c2cccc(Cl)c2)=C1Nc1ccc(Cl)c(C(=O)O)c1`, the inhibition was 0.9% in [1]; 4.75% in [2]; 13.7% in [3]; 0.64% in test [4]; 0.7% in [5]; -0.9% in [6]. Besides, the inhibition in [7] came out at 9.29%; in test [8], 6.04%; in test [9], 23.5%; in test [10] it was 6.54%.
For the compound `FC(F)(F)c1cccc(Nc2nccc(-c3cnn4nc(-c5ccccc5)ccc34)n2)c1`, the inhibition in test [1] is 3.33%; in [2] it was -0.86%; in test [3] it was 0.5%; in [4] it was -0.15%; in [5] it was 0.22%; in test [6] it was -1.84%. In addition, the inhibition in [7] was -0.12%; in [8], 0.05%; in test [9], 6.02%; in test [10], 5.78%.
For the compound `NC(=O)Cc1ccccc1Oc1nccc(-c2c(-c3ccc(F)cc3)ncn2C2CCNCC2)n1`, the inhibition in [1] is 1%; in test [2], 2.63%; in test [3], -2.73%; in test [4], 0.56%; in [5] it was -0.85%; in [6] it was -1.1%. Moreover, the inhibition in test [7] was 0.74%; in test [8], 1.89%; in [9] it was 3.48%; in test [10] it was 1.71%.
As to `COc1cccc(/C=N/Nc2ncnc3c2cnn3-c2cccc(OC)c2)c1`, the inhibition is 0.34% in test [1]; 1.61% in test [2]; 4.23% in [3]; 3.55% in [4]; 5.22% in test [5]; -1.99% in test [6]. In addition, the inhibition is -2.7% in test [7], 5.88% in [8], 11.2% in [9] and 6.67% in test [10].
Take `COc1cc2ncn(-c3cc(OCCc4ccccc4)c(C(N)=O)s3)c2cc1OC`: the inhibition in [1] was 2.27%; in test [2], 1.72%; in test [3], -5.52%; in test [4] it was 0.93%; in test [5], 0.41%; in test [6], -0.27%. Moreover, the inhibition is -0.4% in [7], 3.48% in test [8], 17% in test [9] and 0.95% in test [10].
As to `CCc1cccc(CC)c1/C=C/c1cncc(C(=O)NC)c1`, the inhibition in [1] was 2.29%; in test [2] it was 2.03%; in [4] it was 1.99%; in test [5], 1.71%; in test [6], -1.8%; in [7], 0.86%. Moreover, the inhibition in [8] was 6.02%; in [9], 8.91%; in test [10], 1%.
For `CS(=O)(=O)CCNCc1ccc(-c2ccc3ncnc(Nc4ccc(OCc5ccccc5)c(Br)c4)c3c2)o1`, the inhibition in test [1] was -2.69%; in test [2], 3.52%; in test [3] it was 3.08%; in [4] it was 1.19%; in test [5] it was -1.02%; in test [6], -5.54%. Besides, the inhibition was -5.98% in test [7], 10.1% in test [8], 11.1% in [9] and 3.38% in [10].
With `CN(C)CCCNc1nccc(-c2c(-c3ccc(F)cc3)nn3cc(C(F)(F)F)ccc23)n1`, the inhibition in [1] is -1.31%; in test [2], 0.29%; in test [3], -0.9%; in test [4], 0.65%; in [5], 3.68%; in [6], -2.83%. In addition, the inhibition was -1.89% in [7], 6.32% in [8], 11.3% in test [9] and 3.48% in [10].
With `NS(=O)(=O)c1ccc(N/N=C2\C(=O)Nc3ccc(C(=O)NCCCn4ccnc4)cc32)cc1`, the inhibition is 3.12% in test [1]; 5.06% in [2]; 23.8% in test [3]; 0.1% in test [4]; 4.95% in test [5]; -2% in test [6]. The inhibition in [7] was found to be 18.8%; in test [8], 8.51%; in test [9] it was 34.1%; in test [10], 4.8%.
